# Laboratory results from PubChem BioAssay AID2685 (National Center for Advancing Translational Sciences (NCATS), 2010).
# Among all 320,000 compounds or so, about 2,100 (0.66%) were called active. About 53% were inconclusive and are not listed. Calls follow the shape of the dose curve; as a rule, active = well fitted inhibition curve with a large enough effect in the signal ratio, with a control signal flat (not every such curve was filed as active); inconclusive = small, poorly fitted or top-dose-only effect, or effect the other way, or a change in a side signal; inactive = flat fitted curve, though single readings scatter; the % refers to the signal ratio. For the sample, actives were picked, then their nearest neighbours and some compounds at random.
# Experiment: qHTS Assay for Lipid Storage Modulators in Drosophila S3 Cells;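 as to cell number change: cells counted by Cell Tracker Red CMTPX staining in the red channel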; as to lipid storage change, negative = inhibition: % is scaled to controls: 0 for no effect and ±100 for the full control effect
# Conditions: BODIPY lipid droplet fluorescence, 18-24 h, cells fed with added oleic acid; cell number change: measured here: cell count max response; series mostly up to 46.1 µM; lipid storage change, negative = inhibition: at the top concentration
# Outline: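 Drosophila S3 cells got compounds at several concentrations plus oleic acid (400 uM solution). Laser-scanning cytometry with 488 nm excitation read lipid droplets at 500-530 nm and cells at 575-640 nm. Percent activity was relative to 20 uM Triacsin C.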
# Potency is read from the fitted curve at half-maximal effect.
Structure (SMILES),"lipid storage change, negative = inhibition",cell number change,outcome,Potency
NS(=O)(=O)c1ccc(CCNC(=O)C(=O)NCC2OCCN2S(=O)(=O)c2ccc(Cl)cc2)cc1 (stereo unspecified),12.9% (inactive),-8.07%,,
COc1cccc(/C=C2/C(=O)NN(c3ccccc3)C2=O)c1,1.13% (inactive),0.215%,,
O=C1NCCCC1C(=O)NCCN1C(=O)CCC1=O (stereo unspecified),0.15% (inactive),-2.23%,,
O=S(=O)(Nc1ccc2cn[nH]c2c1)c1ccc(Cl)cc1,,,inactive,
Clc1ccc(-n2ncc3c(NCc4cccnc4)ncnc32)cc1Cl,,-22.6%,,13 µM (active)
O=C(O)c1cc(-c2ccc(Cl)c(Cl)c2)n(-c2ccc(F)cc2)n1,1.09% (inactive),20.6%,,
COC(=O)[C@H](CC(C)C)NC(=O)NC1CCCCC1C (stereo partly specified),,-4.34%,,25.9 µM (active)
Cc1ccccc1N(CC(=O)NCc1ccco1)C(=O)CCC(=O)Nc1nccs1,,7.88%,inactive,
COc1ccc(/C=C2\Cc3ccccc3C2=O)cc1OC,0.0747% (inactive),-17.4%,,
COC(=O)[C@H]1C2CCC(C(=O)OC)(CC2)[C@H]1C(=O)OC,,-5.5%,,1.3 µM (active)
Cc1cc(C=O)c(C)n1-c1cccc(C(=O)O)c1,22.3% (inactive),7.64%,,
CC(=O)c1c(C)[nH]c(C(=O)Nc2nc(C)cs2)c1C,-4.83% (inactive),-7.81%,,
COc1ccc(CCNC(=O)COC(=O)c2sc(C)nc2C)cc1,-22.8% (inactive),13.9%,,
CC1(C)C([N+](=O)[O-])C(c2ccc(F)cc2)NC(c2ccc(F)cc2)C1[N+](=O)[O-] (stereo unspecified),9.03% (inactive),2.48%,,
Cc1nn(Cc2ccc(Cl)cc2)c(C)c1NC(=O)CCCn1nc([N+](=O)[O-])c(Cl)c1C,-11.9% (inactive),-11.8%,,
COc1ccc(CCNC(=O)Cn2cnc3c(nnn3Cc3ccc(C)cc3)c2=O)cc1OC,5.48% (inactive),-15.1%,,
CSCc1ccc(C(=O)NC2CC(C)(C)Cc3c2cnn3-c2ccc(F)cc2)o1 (stereo unspecified),,-25.2%,,25.9 µM (active)
COc1cccc(NC(=O)CC2C(=O)NC3CCCCC3N2C(=O)c2ccc(F)cc2)c1 (stereo unspecified),,36.9%,inactive,
Cc1ccc(S(=O)(=O)n2nc(OC(=O)c3c(F)cccc3Cl)cc2N)cc1,,5.65%,inactive,
CCCNC(=O)c1ccc(N2CCC3(CC2)CC(c2ccccc2)=NO3)c(NC(=O)c2ccco2)c1,,-21.9%,,5.17 µM (active)
CC(=O)Nc1ccc(Nc2nc(-c3sc(NC(C)=O)nc3C)cs2)cc1,,-25.9%,,20.6 µM (active)
O=Cc1c(Cl)nc2ccccn12,-10.1% (inactive),-2.46%,,
O=C(COc1cccc(-n2cnnn2)c1)Nc1ccccc1,-13.1% (inactive),-12.3%,,
O=C(CNC(=O)c1cccc(-n2cnnn2)c1)Nc1ccc(F)c(F)c1,4.76% (inactive),0.376%,,

Structure (SMILES),"lipid storage change, negative = inhibition",cell number change,outcome,Potency
Cc1ccc(N=Nc2ccc(C)cc2NC(=O)Nc2ccccc2F)cc1,-11.3% (inactive),4.52%,,
CCOC(=O)C1CCN(CC(O)COCc2ccc(Cl)cc2)CC1 (stereo unspecified),,16.5%,,18.4 µM (active)
CC(C)(C)C1CCC(C(=O)Nc2ccc(N3CCOCC3)cc2N2CCOCC2)CC1 (stereo unspecified),,2.76%,,0.0731 µM (active)
CC1CCN(C(=O)CCNS(=O)(=O)c2ccccc2)CC1,-3.73% (inactive),9.54%,,
C1=CC2CC1CC2CN1CCN(Cc2ccccc2)CC1 (stereo unspecified),,,inactive,
Cc1ccc(S(=O)(=O)N(C)c2ccc(C(=O)N3CCC(C(N)=O)CC3)cc2)cc1,,-5.24%,,23.1 µM (active)
CCOc1ccc(NS(=O)(=O)c2c(C)nc3sccn3c2=O)cc1,-7.04% (inactive),-0.288%,,
O=C1CC(c2ccco2)CC(O)=C1C=Nc1ccccc1-c1ccccc1 (stereo unspecified),2.69% (inactive),5.01%,,
O=C(O)CCCCCCCCCC(=O)c1cccs1,,-19.9%,inactive,
CCOC(=O)C(NC(=O)CC)(Nc1ccc(S(N)(=O)=O)cc1)C(F)(F)F (stereo unspecified),-9.17% (inactive),9.23%,,
Cc1cc(NC(=O)c2cc([N+](=O)[O-])cc([N+](=O)[O-])c2C)no1,-8.89% (inactive),11.7%,,
COCCCNC(=S)Nc1ccc2nc(N3CCOCC3)cc(C)c2c1,,0.741%,inactive,
Cc1cc(NC(=O)CCC(=O)N(CC(=O)NCC2CCCO2)c2ccc(C)c(C)c2)no1 (stereo unspecified),,-10%,,1.03 µM (active)
COc1ccccc1CCC(=O)OC(C)C(=O)Nc1c(C)n(C)n(-c2ccccc2)c1=O (stereo unspecified),-5.33% (inactive),,,
COc1ccc(Br)cc1C(=O)O,-3.81% (inactive),9.36%,,
CCCCN(C)CCn1c(=S)[nH]c2cc(OCC)c(OCC)cc2c1=O,1.86% (inactive),5.41%,,
CC(SCc1ccccc1)C(=O)Nc1ccccc1-c1ccccc1 (stereo unspecified),-6.56% (inactive),8.62%,,
COc1cccc(CN2CCSCC2)c1OC,2.57% (inactive),10.1%,,
CN(C(=O)c1ccc(NC(=O)c2ccco2)cc1)c1ccccc1,,5.45%,,8.2 µM (active)
O=C(Nc1cccc(NC(=O)c2ccco2)c1)c1ccc([N+](=O)[O-])cc1,4.21% (inactive),3.56%,,
Cc1cc([N+](=O)[O-])nn1CC(=O)NC(C)c1ccccc1 (stereo unspecified),8.15% (inactive),-17.7%,,
O=C(N/N=C\c1cccnc1)C1c2ccccc2Oc2ccccc21,0.808% (inactive),-0.813%,,
CNC(=O)NNC(=O)c1onc(-c2c(Cl)cccc2Cl)c1C(=O)OC,4.68% (inactive),19.9%,,
COC(=O)c1cc(OC)c(OC)c(OC)c1NC(=O)c1ccc(S(=O)(=O)N(C)C)cc1,,-4.59%,inactive,

Structure (SMILES),"lipid storage change, negative = inhibition",cell number change,outcome,Potency
O=S(=O)(NC(=NCCc1ccc(Cl)cc1)c1ccccc1Cl)c1cccs1,,1.69%,inactive,
CCOc1ccc(S(=O)(=O)N2CCC(C(=O)N3CCN(Cc4ccccc4)CC3)CC2)cc1,-20.9% (inactive),-0.232%,,
Cc1ccc(NC(=O)COC(=O)CSC(=S)N2CCOCC2)cc1C,5.57% (inactive),1.5%,,
COc1ccc(OC)c(NC(=O)CCCNC(=O)Cn2cnc3sc(C)c(C)c3c2=O)c1,,10.8%,,3.66 µM (active)
CC(C)CC(=O)/C=C/n1c(=S)oc2ccccc21,,-3.17%,,23.1 µM (active)
O=c1cc(CO)oc(C(Nc2ccccn2)c2ccccc2Cl)c1O (stereo unspecified),-1.26% (inactive),-7.74%,,
COc1ccc2[nH]c(C)c(CN3CCCCC3)c(=O)c2c1,-27.3% (inactive),-15.2%,,
O=c1c2cc(Br)ccc2[nH]c(=S)n1Cc1ccccc1,48.1% (inactive),,,
COc1ccc(N(CC(=O)NCc2ccccc2OC)S(=O)(=O)c2c(C)nn(C)c2C)cc1,22.2% [at 9.22 µM] (inactive),,,
O=C1c2ccccc2C(=O)N1c1cccnc1,,-5.37%,,25.9 µM (active)
CC(NS(=O)(=O)c1ccc(OCC(=O)NCc2cccnc2)cc1)c1ccccc1 (stereo unspecified),,-6.31%,,0.651 µM (active)
Cc1ccc(C)c(/C=C2\CCn3c2nc2cc(C(=O)O)ccc2c3=O)c1,-0.517% (inactive),6.53%,,
N#C/C(=C\c1ccccc1)C(=O)NC1CC1,,,inactive,
COc1ccc(S(=O)(=O)NC2CCCC2)cc1Cl,-23% (inactive),,,
CCCCCn1c(CN2CCN(Cc3ccccc3)CC2)nc2c1c(=O)[nH]c(=O)n2C,,-7.44%,inactive,
COc1cccc(N(CC(=O)NCCSCc2ccc(Cl)cc2)S(C)(=O)=O)c1,-30.8% (inactive),-16.4%,,
COc1ccc(N2C(=O)CC(N(CCc3ccc(OC)c(OC)c3)C(=S)Nc3ccccc3)C2=O)cc1 (stereo unspecified),-6.57% (inactive),-11.8%,,
O=C(COC(=O)c1cccc(S(=O)(=O)N2CCOCC2)c1)Nc1ncc(C(F)(F)F)cc1Cl,,-11.5%,,23.1 µM (active)
Cc1ccsc1C(=O)Nc1ccc(C(=O)O)cc1,,,inactive,
CCCS(=O)(=O)N1CCN(C(=O)c2cccnc2)CC1,,,inactive,
COc1cc(NC(=O)C2CC(c3c(F)cccc3Cl)=NO2)c(OC)cc1Cl (stereo unspecified),15.8% (inactive),-7.33%,,
Cc1ccc(N(Cc2cc3cc(C)ccc3[nH]c2=O)S(=O)(=O)c2ccccc2)cc1,-0.784% (inactive),-3.48%,,
CC1CCC(NCCNC(=O)c2ccco2)CC1 (stereo unspecified),,15.3%,,0.82 µM (active)
O=S(=O)(c1ccc(OCc2ccc(Br)cc2)cc1)N1CCOCC1,11.4% (inactive),-10.6%,,

Structure (SMILES),"lipid storage change, negative = inhibition",cell number change,outcome,Potency
CCn1cc(/C=N/O)c(C)n1,,7.41%,inactive,
CCC(=O)c1ccc(OCC(=O)OCC(=O)NC2CCCC2)cc1,7.81% [at 0.0737 µM] (inactive),-7.74%,,
CCN1CCN(S(=O)(=O)Cc2ccccc2Cl)CC1,-13.1% (inactive),-8.44%,,
N=c1c(C(=O)NCc2ccco2)cc2c(=O)n3ccccc3nc2n1Cc1ccccc1,,-4.14%,inactive,
O=C(NCc1ccccc1)C1C2C=CC3(CN(Cc4cccnc4)C(=O)C13)O2 (stereo unspecified),-17.4% (inactive),-20%,,
Cc1ccc(S(=O)(=O)CCC(=O)Nc2nc(C(C)(C)C)cs2)cc1,,-1.15%,,23.1 µM (active)
O=C(CCCn1c(SCc2cccc(F)c2)nc2ccccc2c1=O)NCC1CCCO1 (stereo unspecified),-7.37% (inactive),-0.301%,,
CCCN1C(=O)c2ccc(C(=O)NC3=NCCS3)cc2C1=O,,,inactive,
COC(=O)c1ccc2nc(NC(=O)C(C)(C)C)sc2c1,,-18.4%,inactive,
CC(Nc1nc2ncn(Cc3ccccc3)c2c(=O)[nH]1)C(=O)O (stereo unspecified),1.98% (inactive),-0.475%,,
N#Cc1ccc(/C=N/NC(=O)c2cc(-c3cccs3)nc3ccccc23)cc1,21.4% (inactive),12.5%,,
CCOC(=O)c1c(-c2ccccc2)csc1NC(=O)C1CCCO1 (stereo unspecified),-8.83% (inactive),-4.26%,,
O=C(COC(=O)c1cc2ccccc2o1)c1ccccc1,,-6.43%,inactive,
CSc1ccc(Cl)c(C(=O)N2CCOc3ccccc32)c1,3.65% (inactive),-26.8%,,
COC(=O)c1ccccc1NC(=O)CNc1ccc(F)c(S(=O)(=O)N2CCOCC2)c1,,0.245%,,3.26 µM (active)
CCOC(=O)/C(C#N)=C/c1cc2cc(C)c(C)cc2nc1Cl,18.6% (inactive),-0.849%,,
CCC1CCCCN1C(=O)c1sc2nc(C)nc(N(CC)CC)c2c1C (stereo unspecified),7% (inactive),9.48%,,
Cc1ccc(-c2nn(CC(=O)O)c(=O)c3ccccc23)cc1,4.71% (inactive),-4.34%,,
O=C(COC(=O)c1ccc(S(=O)(=O)NCc2ccco2)cc1)NCC1CCCCC1,,-12.1%,,25.9 µM (active)
Cn1cccc1/C=C(/C#N)C(N)=S,10.6% (inactive),0.988%,,
N#CC[C@H](Cc1ccccc1)N1CC[C@@H](NC(=O)OCc2ccccc2)CCC1=O,-12.3% (inactive),8.98%,,
